# Bioassay records (PubChem BioAssay)
# A selection: hits, their analogues and other compounds. The true share with any hit is near 7.5%.
# Giardia FBPA inh: blocks Giardia fructose-bisphosphate aldolase activity. 0.71% of 290,000 active. Potency, µM (top dose mostly 59.6 µM), usual class: inhibitors. A8B2U2. purified Giardia FBPA; further: nearly all actives have a fitted effect of over 55% in size
# Target sequence (A8B2U2 whole entry, looked up): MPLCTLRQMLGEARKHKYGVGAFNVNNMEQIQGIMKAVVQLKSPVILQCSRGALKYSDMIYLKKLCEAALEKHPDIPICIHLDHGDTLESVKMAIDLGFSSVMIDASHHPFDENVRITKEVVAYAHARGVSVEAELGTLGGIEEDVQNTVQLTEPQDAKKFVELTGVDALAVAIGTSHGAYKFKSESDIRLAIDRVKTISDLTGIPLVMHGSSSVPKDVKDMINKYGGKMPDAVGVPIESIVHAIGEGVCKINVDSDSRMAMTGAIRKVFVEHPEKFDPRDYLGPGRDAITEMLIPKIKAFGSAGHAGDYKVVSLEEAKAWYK
#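 Giardia FBPA (40 nM reagent) was preincubated 10 min at RT with compound (up to 57.5 uM final), then substrate plus GAPDH/TPI/NAD/arsenate coupling system with diaphorase/resazurin was added; resorufin fluorescence (525/598 nm) was read after 20 min.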
# FMDV antiviral: antivirals against foot and mouth disease virus; FMDV antiviral cell-based qHTS; Potency, µM (doses to about 57.9 µM), actives largely listed as inhibitors; 1.2% of 410,000 active; AID 1159524; calls by dose curve; tested in HEK293T cells; further: read-out not given here; nearly all actives have a fitted effect of over 45% in size
# VACV Venus inh: inhibitors of vaccinia virus (Venus reporter). Vaccinia virus Venus reporter expression, fluorescence. Potency, µM (top dose mostly 36.5 µM), usual class: inhibitors. 0.46% of 330,000 active. AID 720580; calls by dose curve; tested in A549 cells; further: nearly all actives have a fitted effect of over 30% in size
# Vaccinia mCherry: vaccinia inhibition (mCherry reporter); 0.63% of 310,000 active; Potency, µM (titrated, usually from 36.5 µM), actives largely listed as inhibitors; Vaccinia virus mCherry reporter infection, fluorescence; calls by dose curve; tested in A549 cells; further: nearly all actives have a fitted effect of over 35% in size
# HCMV inh: human cytomegalovirus inhibition; HFF cells, HCMV-luciferase reporter, 72 h; active compounds read low; activity change, negative = inhibition, % at 57.5 µM; 4.5% of 410,000 active; AID 1259415; in the data active means activity change below about -60%; inconclusive means no clear call, values can overlap the other calls; inactive means above about -39%
#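 Screen run at 2 compound doses on HFFs infected with reporter HCMV, MOI 1 PFU/cell. Luciferase activity from cell lysates at 72 h post infection gave inhibition relative to buffer-only and Salinomycin wells.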
# HCV inhibitor: blocks hepatitis C virus | Huh7.5.1 HCVcc-Cre infection, luciferase reporter, 44 h | Potency, µM (series often up to 41.8 µM), usual class: inhibitors | 3.4% of 340,000 active | AID 651820
#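 Infectious HCV cell culture screen: compound-treated cells (1,000/well, pre-plated 4 h) are infected with HCVcc-Cre at roughly 0.5 moi and grown 44 h. Infection is quantified by luciferase signal after 15 min substrate incubation at room temperature.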
# A number is an active result; n = inactive; u = inconclusive; x = not tested or not shown; [ ] = another dose, or the depositor's remark. Unless noted, the call rests on the fitted dose curve; in most records, active means well fitted curve in the direction sought with a large enough effect; inconclusive means small, poorly fitted or top-dose-only effect, or another doubt; inactive means no such curve, though single readings can be large; an effect the other way counts as inactive or inconclusive.
SMILES,Giardia FBPA inh,FMDV antiviral,VACV Venus inh,Vaccinia mCherry,HCMV inh,HCV inhibitor
CCCN1CCN(CCCNC(=O)Cn2c(-c3cccs3)cc3cc(Cl)ccc32)CC1,x,n,n,n,n,x
Cn1cnc(S(=O)(=O)N[C@H]2CC[C@@]34CCCN3C(=O)CCC[C@H]4[C@H]2Cc2ccccc2)c1,x,x,x,x,n,x
S=C(S)OC1CC2CC1C1CCCC21 (stereo not given),n,n,n,n,-60,n
COC(=O)c1ccc2nc(NC(=O)CSCC(=O)OCC(=O)c3ccccc3)sc2c1,n,n,n,n,n,n
O=[N+]([O-])c1ccc(N2CCN(CCO)CC2)cc1Sc1ccccn1,n,n,n,n,n,n
Cc1onc(-c2ccccc2Cl)c1C(=O)NCc1nc(-c2ccc(C(F)(F)F)cc2)no1,n,u,n,u,n,u
CC(=O)c1cccc(NC(=O)C2CCCN(c3nnc(-n4cccc4)s3)C2)c1 (stereo not given),x,n,n,n,-102.7,x
N#Cc1cc2c(nc1SCC(=O)Nc1ccc(Cl)cc1)C1CCN2CC1,n,n,x,x,-90.8,2.82µM
Cn1nnnc1SCc1nc2scc(-c3ccc(Cl)cc3)c2c(=O)[nH]1,n,n,n,n,-69.8,u
Cc1ccc(Cn2c(CO)cnc2SCC(=O)Nc2cccc(F)c2)cc1,x,n,n,n,n,x
COc1ccc(OC)c(NC(=O)Nc2nc(C(N)c3ccccc3Cl)cs2)c1 (stereo not given),x,n,n,n,n,x
CCN(C(=O)COC(=O)CSc1ccc(F)cc1)c1c(N)n(Cc2ccccc2)c(=O)[nH]c1=O,x,n,x,x,n,n
O=C(NCCc1ccc(Cl)cc1)c1ccc2c(c1)N(Cc1ccccc1)CCS2,x,n,n,n,n,x
Cc1cccc2c1N[C@H](/C=C/C(=O)OC(C)(C)C)C2,x,x,x,x,n,x
C[C@H]1[C@@H](NC(=O)Nc2ccccc2)CC[C@@]23CCCN2C(=O)CCC[C@@H]13,x,x,x,x,n,x
COc1ccc(Nc2nc(N)c([N+](=O)[O-])c(NC3CCCCC3)n2)cc1,n,u,u,u,u,11µM
COc1ccc2nc(NC(=O)Nc3ccccc3OC)sc2c1,n,n,n,u,n,u
CSc1ccc(CNc2nnnn2C)cc1,n,n,n,n,-81,n
CCOc1ccc(N(CC(=O)OC)S(=O)(=O)c2ccc(OC)c(OC)c2)cc1,n,n,n,x,n,n
Cc1ccc(Cc2nc3ccccc3nc2SCC(=O)Nc2ccc3c(c2)OCO3)cc1,x,n,n,n,-66,x
COc1ccc(S(=O)(=O)N2CCC(C(=O)N[C@@H](C)C(=O)NC3CCCC3)CC2)cc1,x,n,n[7.34 µM],n[7.34 µM],n,n
CCCCN(CCC#N)c1ccc(/C=C/c2ccnc3ccccc23)cc1,x,x,n,u,x,x
Cc1sc2ncnc(N3CCN(c4ncccn4)CC3)c2c1C,n,u,n,x,n,n
COc1ccc(C)cc1NS(=O)(=O)c1ccc2[nH]c(=O)c(=O)[nH]c2c1,x,n,n,n,n,x
COc1ccc2nc(NC(=O)Nc3cccc4ccccc34)sc2c1,n,n,x,x,-76,n
SMILES,Giardia FBPA inh,FMDV antiviral,VACV Venus inh,Vaccinia mCherry,HCMV inh,HCV inhibitor
CCOCCc1nn2c(=O)cc(COC(=O)Cc3ccccc3)nc2s1,x,n,n,n,n,x
N#Cc1cc(Oc2ccc3ccccc3c2)c(-n2nnc3ccccc32)cc1C#N,n,n,x,x,-65,n
CCOc1ccccc1-n1c(O)c(C=Nc2ccc(N(CC)CC)cc2)c(=O)[nH]c1=O,n,n,n,x,-86.9,n
CCOc1ccc(-n2c(SCC(=O)Nc3cc(C)on3)nc3c([nH]c4ccccc43)c2=O)cc1,n,n,n,n,n,22µM
COc1ccc(-c2oc3ccc(N4CCOCC4)cc3c2C#CC2(O)CCCCC2)cc1,x,n,n,u,n,10µM
CC(C)(C)n1cnc2cc(NCc3ccc(Br)cc3)ccc21,n,n,n,n,n,n
O=C1C[C@@H]2c3c(cccc3CN1Cc1ccccc1F)C[C@@H](O)[C@H]2O,x,n,n,n,n,n
COc1cc(C(=O)NCc2ccc(S(N)(=O)=O)cc2)ccc1OCC(=O)Nc1cccc(C(F)(F)F)c1,x,n,n,n,n,u
Cc1nnc(N2CCN(C(=O)Nc3cc(F)ccc3F)CC2)c2nn(-c3ccc(Cl)cc3)c(C)c12,x,u,u,11µM,n,x
C=C(C)COc1ccc(-c2ncncc2-c2ccccc2OC)c(O)c1,n,u,n,n,-69.4,u
Cc1cc(C)cc(NC(=O)CCN2C(=O)c3ccccc3Sc3ncccc32)c1,x,n,n,n,-61,x
Cc1cccc(CSc2nc3c(c(-c4cccs4)c2C#N)CN(C)CC3)c1,n,n,n,n,n,u
O=C1OCC2=C1C(c1ccc(F)cc1)c1cc3c(cc1N2)OCO3 (stereo not given),n,u,u,u,-93,u
COc1ccc(CNc2nc(-c3ccc(N(C)C)cc3)nc3ccccc23)c(OC)c1,18µM,n,x,x,x,x
CCc1ccc(C(O)c2ncc(-c3cccc(C)c3)[nH]2)cc1 (stereo not given),x,n,n,n,n,x
Cc1ccc(NC(=O)NC(=O)CN2CCC(C(N)=O)CC2)c(C)c1,x,n,x,x,n,n
Cc1cc(C)n(-c2nc(NCCC(C)C)c3c4c(sc3n2)COC(C)(C)C4)n1,n,n,n,n,-96,n
CCCC1CCCCN1 (stereo not given),x,x,x,x,n,x
CCOC(=O)c1c(N)sc2c1CCC(CC)C2 (stereo not given),n,n,n,x,n,n
CC[C@]12c3[nH]c4ccccc4c3CCN1C(=O)C(CC(=O)NCc1ccco1)C[C@@H]2C(=O)N1CCN(C(=O)C2CC2)CC1 (stereo not given in full),x,n,n,n,n,0.79µM
Cc1nc(CN2CCN(C(=O)NC3(c4ccccc4)CC3)CC2)cs1,n,n,n,n,-77.0,n
Nc1cc2sc(-c3ccc(C(=O)O)cc3)nc2cc1Cl,n,n,n,n,n,n
COc1cc(/C=N/NC(=O)COc2ccc(Cl)cc2)ccc1OS(=O)(=O)c1ccc(C)cc1,n,n,x,x,n,11.2µM
O=C(CSc1nc2ccccc2nc1Cc1ccccc1)Nc1ccc2c(c1)OCO2,x,n,n,n,n,x
CC(=O)Nc1ccc(S(=O)(=O)N2CCN(c3nc(NC4CCCC4)c4ccccc4n3)CC2)cc1,n,u,u,u,n,7.9µM
SMILES,Giardia FBPA inh,FMDV antiviral,VACV Venus inh,Vaccinia mCherry,HCMV inh,HCV inhibitor
COc1ccccc1N1CCN(C(=O)c2ccc(CSc3ccccc3)cc2)CC1,n,u,n,n,-92.4,n
Cc1ccc(S(=O)(=O)N(C)c2ccccc2C(=O)NC2CCCC2)cc1,n,n,n,n,u,n
Cc1cccc(-c2noc(CCC(=O)Nc3ccccc3)n2)c1,n,x,n,n,u,n
CCOc1ccccc1C1C2=C(COC2=O)Nc2cc3c(cc21)OCO3 (stereo not given),n,n,u,u,-94,u
CCOc1cccc(/C=N/Nc2ccc(S(=O)(=O)N(CC)CC)cn2)c1O,n,n,u,u,-99.7,u
Cc1nc2c3ccccc3nc(SCC(=O)c3ccc(Cl)cc3)n2n1,u,u,n,n,n,25.1µM
Cc1ccc(OCC(=O)NCCCNC(=O)c2ccncc2)cc1,n,n,n,n,n,n
CC(C)c1ccc(OCc2nc(-c3ccccn3)no2)c(Br)c1,n,n,n,n,n,12.6µM
CCCn1c(Nc2nc3ccccc3n2C)nc2ccccc21,u,u,x,x,-99.8,u
CN1C2CCC1/C(=C\c1ccc(F)cc1)C(=O)/C2=C/c1ccc(F)cc1,n,n,n,n,-103,u
CCOc1ccccc1N1CCN(C(=O)c2ccc(S(=O)(=O)Nc3ccccc3)cc2)CC1,x,n,x,x,u,10µM
